An excerpt weighted towards active compounds, which were near 9.2% of everything screened.
Rab9 promoter act: activators of Rab9 promoter; 320,000 tested, 2.8% active; Huh7 Rab9 promoter-luciferase reporter, luminescence, 24 h; Potency, µM (titrated, usually from 9.22 µM), actives largely listed as activators; note: nearly all actives have a fitted effect of over 60% in size
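Measured in stably transfected Huh7 cells bearing a Rab9 promoter–luciferase construct: 24 h compound treatment at 37 °C, followed by luminescence detection.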
FLuc modulator: firefly luciferase modulation, counter-screen for miR-21 project; 360,000 tested, 6.9% active; Potency, µM (top dose mostly 57.5 µM), actives largely listed as inhibitors; purified FLuc, Km substrates, luminescence inhibition; note: nearly all actives have a fitted effect of over 55% in size
Target sequence (P08659 whole entry, looked up): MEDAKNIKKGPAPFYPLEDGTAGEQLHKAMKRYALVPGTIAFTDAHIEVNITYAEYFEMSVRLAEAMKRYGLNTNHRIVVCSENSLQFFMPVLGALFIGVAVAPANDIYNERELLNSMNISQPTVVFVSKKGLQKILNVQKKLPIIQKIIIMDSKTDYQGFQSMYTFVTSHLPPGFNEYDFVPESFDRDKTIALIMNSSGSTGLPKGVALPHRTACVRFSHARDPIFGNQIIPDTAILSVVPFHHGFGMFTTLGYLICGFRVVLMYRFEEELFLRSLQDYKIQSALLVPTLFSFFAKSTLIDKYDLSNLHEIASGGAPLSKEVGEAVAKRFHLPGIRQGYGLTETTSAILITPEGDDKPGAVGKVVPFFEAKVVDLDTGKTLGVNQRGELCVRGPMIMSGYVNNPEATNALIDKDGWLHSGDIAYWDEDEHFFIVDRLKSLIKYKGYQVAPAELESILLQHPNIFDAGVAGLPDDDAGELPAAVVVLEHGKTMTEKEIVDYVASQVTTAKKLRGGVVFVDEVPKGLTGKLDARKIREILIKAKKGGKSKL
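Purified P. pyralis luciferase, 10 nM final, with Km-level 10 uM D-luciferin and 10 uM ATP in 50 mM Tris acetate pH 7.5, 10 mM Mg acetate, 0.01% Tween-20, 0.05% BSA; 6-point qHTS titration about 60 µM downward; luminescence read.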
NPC1 prom act: activators of NPC1 promoter; Huh7 NPC1 promoter luciferase reporter, 24 h; Potency, µM (highest dose often 9.22 µM), most hits filed as activators; 320,000 tested, 2.4% active; note: nearly all actives have a fitted effect of over 60% in size
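Huh7 reporter cells (NPC1 promoter driving luciferase) are dosed with compound for 24 h at 37 °C, 5% CO2; luciferase detection reagent is then added and luminescence measured after 10 min at ambient temperature.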
SMN2 splice enh: SMN2 splice variant enhancement; HEK293 SMN2-luciferase splicing reporter, luminescence, 30-36 h; AID 1458; Potency, µM (highest dose often 46.1 µM), actives largely listed as activators; 210,000 tested, 2.8% active; note: nearly all actives have a fitted effect of over 55% in size
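qHTS luciferase splicing reporter: luminescence rises when SMN2 exon 7 is included in transfected HEK293 cells. Compound exposure lasted 30-36 h at 37C, with 4.5 mM final sodium butyrate as control, followed by a ONE-Glo read.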
ELG1 genotox: genotoxicity induction in ELG1-luciferase HEK293T cells; HEK293T ELG1-luciferase reporter, luminescence, 16 h; Potency, µM (highest dose often 46 µM), usual class: activators; 330,000 tested, 1.3% active; AID 504466; note: nearly all actives have a fitted effect of over 60% in size
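HEK293T cells expressing luciferase-tagged ELG1 were treated with compound or DMSO for 16 hr at 37°C. Luciferase activity was then read after 30 min with ONE-Glo at room temperature; rising signal flags genetic stress.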
ELG1 repair inh: inhibitors of ELG1-dependent DNA repair in HEK293T cells | 330,000 tested, 2.3% active | Potency, µM (doses to about 46.1 µM), usual class: inhibitors | HEK293T ELG1-luciferase reporter, luminescence, 16 h; DNA damage induced by 5-fluorouridine; note: nearly all actives have a fitted effect of over 55% in size
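DMSO vehicle served as the neutral condition. Each well held 2,000 cells given 5-fluorouridine plus compound; after 16 hr at 37 °C/5% CO2, ONE-Glo was added and luciferase measured 30 min later.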
Hits are given with their value; n = inactive; u = inconclusive; x = not tested or not shown; [ ] = another dose, or the depositor's remark. Calls come from the whole dose curve; as a rule, active = well fitted curve in the direction sought with a large enough effect; inconclusive = small, poorly fitted or top-dose-only effect, or another doubt; inactive = no such curve, though single readings can be large; an effect the other way counts as inactive or inconclusive.

SMILES	Rab9 promoter act	FLuc modulator	NPC1 prom act	SMN2 splice enh	ELG1 genotox	ELG1 repair inh
C=CCc1cccc(C=Nc2cccn3cc(-c4ccccc4)nc23)c1O	u	n	u	25µM	u	u
CC(C)Cn1c(-c2cccs2)nc2ccccc21	n	n	n	n	n	u
Cc1ccc(-c2nc3cc(Cl)ccc3o2)cc1	n	0.34µM	n	u	u	u
COc1ccc2c(c1)C1=NN(/C(C)=C/C(C)=O)C(c3cccc(F)c3)C1CC2 (stereo unspecified)	n	u	n	n	n	n
Cc1ccc(SCC(=O)Nc2ccc(N3CCN(C)CC3)c(F)c2)cc1	u	15µM	u	n	u	u
Brc1ccc(NCc2cccc3ccccc23)nc1	n	u	n	n	n	u
COC(=O)CSc1nnc(-c2cccc(NC(=O)c3ccc(C)cc3)c2)n1C	n	24µM	n	n	n	n
O=C(CCCN1C(=O)/C(=C/c2cccc(Br)c2)SC1=S)Nc1cccnc1	n	n	n	n	n	9.2µM
O=C(CSc1nnc(-c2ccc3c(c2)OCO3)o1)Oc1ccccc1	x	n	x	x	x	x
Cc1cc(C)c(S(=O)(=O)c2ccccc2F)c(=O)[nH]1	n[1.84 µM]	n	n	x	n	n
CCCCC(=O)N/N=C/c1ccc(-c2ccc([N+](=O)[O-])cc2)o1	n	n	n	x	n	n
c1ccc2c(c1)CCCN2c1nc(N2CCOCC2)nc(N2CCOCC2)n1	n	n	n	x	n	8.2µM
COc1ccccc1Nc1nc(Cl)nc(NC(C)(C)C)n1	n	u	n	n	n	n
COc1ccc(-c2csc(=NCCO)n2-c2ccccc2)cc1	n	19µM	n	x	n	u
CCOC(C)(C)C	x	x	x	n	x	x
Cc1ccc(-c2cn(-c3ccccc3)c(=S)[nH]2)cc1C	0.126µM	12µM	1.12µM	x	3.26µM	u
Cn1nccc1C(=O)N(CCN1CCCCC1)CC1CCCN(C2CCCC2)C1 (stereo unspecified)	u	u	n	x	n	u
COc1cccc(NC(=O)c2ccc[n+](C)c2)c1	n	n	n	x	n	n
CN(C)c1ccc(/C=N\NC(=O)c2csnn2)cc1	0.631µM	3.79µM	0.891µM	15.8µM	u	u
CC(C)(C)n1cnc2cc(NCc3cccs3)ccc21	u	12µM	u	8.9µM	n	u
CCSc1nn(CC(=O)Nc2cccc(CC)c2)c(N)c1S(=O)(=O)c1ccccc1	x	n	x	x	x	x
Cc1oc(=O)c(NC(=O)c2ccccc2)cc1C(=O)c1ccccc1	2.2µM	15µM	u	n	u	u
COc1ccc(C(=O)Nc2cccc(N(C)S(C)(=O)=O)c2)cc1OC	u	17µM	u	13µM	16µM	u
COc1cc(Cl)c(NC(=O)c2cc(CN3CCCC3)on2)c(OC)c1	x	n	x	n	x	x
CCOCCCNC(=O)CSc1nc2nc(C)c(Cc3ccccc3)c(C)n2n1	n	n	n	n	n	n
SMILES	Rab9 promoter act	FLuc modulator	NPC1 prom act	SMN2 splice enh	ELG1 genotox	ELG1 repair inh
COc1ccc(C(=O)NCc2cccnc2)cc1S(=O)(=O)N1CCCc2ccccc21	n	n	n	n	n	n
CC(=O)NCCc1nc2cc(NC(=O)c3ccc([N+](=O)[O-])cc3)ccc2n1C	u	15µM	u	x	n	u
O=C(c1nc2ccccc2s1)N1CCSCC1	u	u	n	n	18µM	u
Cc1ccc(C(=O)Nc2sc3c(c2C#N)CCCCC3)cc1C	3.16µM	u	2.24µM	u	u	u
CCN(Cc1ccc(OC)c(F)c1)C(=O)/C=C/c1ccc(S(=O)(=O)N2CCOCC2)cc1	n	n	n	x	n	u
Cc1nn(-c2ccccc2)c(C)c1/C=N/NC(=O)c1ccccc1NS(=O)(=O)c1cccs1	n	10.7µM	n	n	n	n
Cn1c(=O)c2c(nc(NCCCCO)n2Cc2ccccc2Cl)n(C)c1=O	x	n	x	n	x	x
COc1ccccc1NC(=O)CSc1nccn1Cc1ccc(F)cc1	n	n	n	x	n	n
O=S(=O)(c1ccc(-c2ccon2)s1)N1CCN(c2ccncc2)CC1	n	n	n	x	n	n
O=C(CNCc1ccccn1)Nc1ccc([N+](=O)[O-])cc1C(=O)Nc1ccccc1F	n	n	n	x	n	23µM
CCOc1ccc(S(=O)(=O)Nc2cccc(C(=O)NCC(c3ccco3)N3CCCC3)c2)cc1 (stereo unspecified)	n	n	n	x	n	n
Oc1cc(-c2ccncc2)cc2cccnc12	n	u	n	x	n	16.4µM
CC(C)C(=O)O/N=C(\N)c1ccccn1	n	n	n	n	n	n
CCOc1ccccc1C(=O)N[C@H](C(=O)OCc1cc([N+](=O)[O-])cc2c1OCOC2)C(C)C	n	n	n	n	n	21µM
CC(C)c1ccc(NC(=S)NN2CCOCC2)cc1	u	u	u	22µM	n	u
CCN(CC)S(=O)(=O)c1ccc(N2CCOCC2)c(NC(=O)c2cc3ccccc3oc2=O)c1	n	n	n	x	n	5.2µM
Cc1oc(/N=C/c2cccc3ccccc23)c(C#N)c1C	n	n	n	n	n	n
CC1CCN(c2cc3c(cc2F)c(=O)c(S(=O)(=O)c2ccc(Cl)cc2)cn3C)CC1	x	n	x	x	x	x
Clc1ccc(-c2nc(/C=N/N3CCOCC3)c3ccccn23)cc1	n	n	n	n	n	u
CC(=O)N1CCCc2cc(S(=O)(=O)CCC(=O)N3CCN(c4cccc(C)c4)C(C)C3)ccc21 (stereo unspecified)	n	n	n	n	n	20.6µM
Nc1c(C(=O)Nc2ccc(Cl)c(C(=O)O)c2)sc2nc3c(cc12)CCCC3	u	2.69µM	u	x	n	u
O=C(Nc1cccnc1)Nc1ccc2c(c1)OCO2	u	12µM	u	u	n	u
Cc1cc(C)nc(/N=C(\N)Nc2cccc(OCc3ccccc3)c2)n1	n	n	n	x	n	21µM
O=C(c1ccc(Cl)cc1Cl)N1CCC(C(=O)N2CCOCC2)CC1	n	n	n	x	n	n
CCOc1ccc(CNC(=O)c2ccc(NC(=O)C3=CSCCO3)cc2)cc1	n	n	n	x	n[9.26 µM]	u
SMILES	Rab9 promoter act	FLuc modulator	NPC1 prom act	SMN2 splice enh	ELG1 genotox	ELG1 repair inh
CC1(C(=O)NC2CCCCCCC2)CCC(=O)N1Cc1cccs1 (stereo unspecified)	n	n	n	n	n	n
Cc1nc(N2CCN(c3ccccn3)CC2)c2c(C)c(C(=O)Nc3c(F)cc(F)cc3Br)sc2n1	n	n	n	x	n	23.1µM
Cc1ccc(C(=O)Nc2cccc3cccnc23)cc1C	u	12µM	2.8µM	x	u	u
CCC(=O)c1ccc(OCC(=O)OCC(=O)NCC2CCCCC2)cc1	n	n	n	x	n	n
CCOc1cccc2sc(NC(=O)c3ccc(S(=O)(=O)N4CCc5ccccc54)cc3)nc12	x	n	x	x	x	x
COCC(=O)n1nc(-c2ccc(C)cc2)nc1NCc1ccc(F)cc1	n	n	n	u	n	u
CCN(CC)S(=O)(=O)c1ccc(OC)c(NC(=O)c2cn(CC)c3nc(C)ccc3c2=O)c1	n	n	n	n	n	n
CCc1ccc(NC(=O)C2CCN(c3nn4cc(-c5ccc(OC)cc5)nc4s3)CC2)cc1	x	n	x	x	x	x
COc1ccc2[nH]c3c(c2c1)CCn1c-3nc2ccccc2c1=O	0.251µM	0.477µM	0.199µM	1.58µM	u	u
